Consider 14 compounds from PubChem BioAssay (NCATS).

Where “and” joins values, the source holds several entries; their conditions need not be identical. Identical values can stand only once. Records with an inconclusive call do not appear. Values without a mark were called inactive. Calls of active or inactive are those of the source. The call rests on the fitted dose curve; in most records, active means well fitted inhibition curve with a large enough effect; inconclusive means small, poorly fitted or top-dose-only effect; inactive means flat fitted curve, though single readings scatter.
On the % scale 0 is the no-effect control and ±100 the full control effect; potency means the concentration at half of the fitted maximal effect.

This experiment can be described thus: Primary qHTS for inhibitors of nuclear receptor binding SET domain protein 2 (NSD2) in an isogenic RCH-ACV NSD2 p.E1099K mutant (9B) (AID 1645876). Further: nearly all actives have a fitted effect of over 70% in size. The settings on record: RCH-ACV (leukaemia line) NSD2 E1099K (9B) viability, CellTiter-Glo, 72 h; series mostly up to 44.9 µM; activity change, negative = viability loss: at the top concentration.
Turning to `CC(C)[C@H](CO)Nc1nc(Nc2ccc(C(=O)O)c(Cl)c2)c2ncn(C(C)C)c2n1`, the Potency entry is “inactive”.

Regarding `O=C1C(Cl)=C(NCCN2CCOCC2)C(=O)c2ncccc21`, the Potency is 7.42 µM (active). As to `O=C(Nc1c(Cl)cncc1Cl)c1ccc(OC(F)F)c(OCC2CC2)c1`, the “activity change, negative = viability loss” value was 3.81%.

Turning to `CC(C)(C)c1cc(C(=O)O)c(NC(=O)Nc2ccc3[nH]ncc3c2)s1`, the Potency result is “inactive”. On to `COc1cccc([C@@H](C)NCCCc2ccccc2Cl)c1`, for which the Potency was 18.6 µM (active). In the case of `CCCCCNC(=O)N1CCC(CN(Cc2ccc(Cl)cc2)Cc2ccc([N+](=O)[O-])s2)C1` (centres undefined), the “activity change, negative = viability loss” value was -6.65%. Same read-out and setting: the value for `CC(=O)Oc1cc2c(s1)CCN(C(C(=O)C1CC1)c1ccccc1F)C2` (centres undefined) was -8.38%. The same measure, in the same setting: the value for `CC#CCn1c(N2CCC[C@@H](N)C2)nc2c1c(=O)n(Cc1nc(C)c3ccccc3n1)c(=O)n2C` was -5.03%. As to `O=c1cc(-c2cccc3c2Sc2ccccc2S3)oc(N2CCOCC2)c1`, the Potency was 11.6 µM (active) and 14.8 µM (active). Turning to `CCOC(CN1C(=O)[C@](CC(=O)Nc2ccc(C)cc2)(NC(=O)Nc2ccc(C)cc2)c2ccccc21)OCC`, the Potency is 10.5 µM (active).

In the case of `O=C(NCc1ccccc1)c1csc(Nc2ccncn2)n1`, the Potency is 11.8 µM (active). Regarding `Cc1ccc(Nc2cc(-c3cccc(N4C(=O)c5ccccc5C4=O)c3)ncn2)cc1NS(C)(=O)=O`, the Potency is 16.6 µM (active). `C=C1C(=O)[C@@]23C(CC[C@@H]1[C@H]2O)[C@@]12CO[C@]3(O)[C@@H](O)[C@@H]1C(C)(C)CC[C@@H]2O` (some centres undefined): the Potency is 2.35 µM (active). In the case of `N#Cc1ccc(NC(=O)Nc2ccccc2Br)c2n[nH]nc12`, the “activity change, negative = viability loss” value was -8.61%.
